Results: PubChem BioAssay AID504832 (National Center for Advancing Translational Sciences (NCATS), 2011)
Where “and” joins values, the source holds several entries; their conditions need not be identical. Identical values can stand only once. The campaign covered roughly 310,000 compounds. About 18,000 (5.8%) were called active. Entries that show only a call come without a potency. Inconclusive results (about 22%) are left out. Calls follow the shape of the dose curve; as a rule, active = well fitted inhibition curve with a large enough effect; inconclusive = small, poorly fitted or top-dose-only effect, or another doubt; inactive = no such curve, though single readings can be large or run the other way. Only a selection was taken, and actives are over-represented in it overall. More than one record can exist for a structure, and the calls need not agree.

Test: Primary qHTS for delayed death inhibitors of the malarial parasite plastid, 48 hour incubation
Conditions: P. falciparum luciferase growth in erythrocytes; series mostly up to 28.7 µM
How it was run: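 Growth was read as firefly luciferase luminescence after a 48 h, 37 C, 5% CO2 exposure of compounds to reporter-bearing P. falciparum cultures (0.1% parasitemia, 2% hematocrit final) in Albumax-supplemented RPMI 1640.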
Potency is read from the fitted curve at half-maximal effect.

Row | SMILES | Potency
1 | Cc1ccc(NC(=O)CN(C)C(=O)COC(=O)C(C)(C)Oc2ccc(Cl)cc2)cc1 | inactive
2 | Cc1ccc2oc(C(=O)N3CCN(C)C[C@@H]3C(C)C)c(C)c2c1 | inactive
3 | CN(C)CCCN(C(=O)c1ccc(S(=O)(=O)N2CCCc3ccccc32)cc1)c1nc2ccc(F)cc2s1 | 13.1 µM (active)
4 | O=C(NNC(=O)C1CCN(c2ncccn2)CC1)c1ccccc1 | inactive
5 | CCN(CC)C(=O)C(=O)Nc1cccc(Br)c1 | inactive
6 | CC(=O)N1CCN(CC(c2ccccc2)c2ccccc2)CC1 | inactive
7 | CCCCCc1ccc(-c2ccc(OCC)cc2)nc1 | inactive
8 | Nc1ccc(C(=O)N2CCN(S(=O)(=O)c3ccc(Cl)cc3)CC2)cc1[N+](=O)[O-] | 13.1 µM (active)
9 | CCN(CC)C(=O)Oc1ccc(Br)cc1C(=O)Nc1ccc(F)c(Cl)c1 | 9.28 µM (active)
10 | CCc1ccc(NC(=O)N[C@H](C(=O)O)C(C)CC)cc1 (stereo not given in full) | inactive
11 | O=C(NCCN1CCN(C(=O)c2cccc([N+](=O)[O-])c2)CC1)C(=O)NCc1ccc(Cl)cc1 | inactive
12 | CNC(=O)c1sc(Nc2ccc(OCc3ccccc3)cc2)nc1C | inactive
13 | CN(C(=O)CN(CCO)CC(=O)N(C)C(C)(C)Cc1ccccc1)C(C)(C)Cc1ccccc1 | inactive and 9.28 µM (active)
14 | Cc1ccc(/C=N/NC(=O)c2cc3ccccc3cc2O)o1 | 0.586 µM (active)
15 | COc1ccc(/C=C(\C#N)C(=O)OCC(=O)N(C)C2CCS(=O)(=O)C2)cc1 (stereo not given) | inactive
16 | COc1cc([N+](=O)[O-])ccc1NC(=O)CN1CCCC1 | inactive
17 | COc1cccc(CN2CCN(Cc3ccc4cccc(F)c4n3)CC2CCO)c1 (stereo not given) | inactive
18 | CCCCN1C(=O)C(=O)N(CC(=O)Nc2cccc(C(C)=O)c2)C1=O | inactive
19 | CC1=CCC2C(=O)N(c3cccc(C(=O)NC(C)c4ccccc4)c3)C(=O)C2C1 (stereo not given) | inactive
20 | CCC(=O)N1c2ccc(S(=O)(=O)NCc3ccco3)cc2CC1C (stereo not given) | inactive
21 | Cc1ccc2nc(C)c3c(c2c1)N(c1ccccc1)CC3 | 5.86 µM (active)
22 | Cc1c(C(C)CCCO)oc(=O)c2c1Oc1c(C)c(C(C)C[C@@H](C)O)oc(=O)c1C2 (stereo not given in full) | inactive
23 | CC(CC(=O)O)C(=O)c1ccc(Cl)c([N+](=O)[O-])c1 (stereo not given) | inactive
24 | Cc1sc2ncnc(N3CCC(C(=O)NNC(=O)c4ccc(F)cc4)CC3)c2c1C | 11.7 µM (active)
25 | Cc1ccccc1Nc1c(-c2ccccc2)nc2ncccn12 | inactive
26 | O=C(Nc1ccncc1)c1c(F)cccc1F | inactive
27 | CN(Cc1ccccc1)C(=O)CCc1ccccc1 | inactive

Row | SMILES | Potency
28 | CC1=CC(=Cc2sc3ccccc3[n+]2C)C=C(C)O1 | 0.928 µM (active)
29 | O=C(CC1SC(=Nc2ccccc2)N(Cc2ccccn2)C1=O)Nc1cccc(Cl)c1 (stereo not given) | 6.57 µM (active)
30 | CCC(=O)N(Cc1cc2cc(OC)ccc2[nH]c1=O)c1ccccc1C | inactive
31 | COc1ccc(C(=O)COC(=O)Cn2cnc3c2c(=O)n(C)c(=O)n3C)c(OC)c1 | inactive
32 | CN(C)CCN(C(=O)C1=COCCO1)c1nc2ccc(Cl)cc2s1 | inactive
33 | Clc1ccc(C2=CSC3=Nc4cccc5cccc(c45)N23)cc1 | 1.85 µM (active)
34 | CC(=O)Oc1cccc(C(=O)Nc2ccccc2NC(=O)c2cccc(OC(C)=O)c2)c1 | inactive
35 | COc1cc(-c2c(-c3ccc4c(c3)OCO4)noc2C)ccc1F | inactive
36 | N#Cc1ccc(C2=CC(=O)C[C@H](c3ccc(Cl)cc3)C2)cc1 | inactive
37 | O=C(Nc1cccc(Cl)c1)OCc1ccccn1 | inactive
38 | CCOC(=O)C1=C(C)N=C2c3ccccc3C(=O)C2C1c1ccc(Br)cc1 (stereo not given) | 9.28 µM (active)
39 | COCCCN1C(=O)c2ccc(C(=O)OCC(=O)NCc3ccccc3OC)cc2C1=O | inactive
40 | CC(=O)Oc1cccc(N2C(=O)CC(Nc3ccc(N4CCOCC4)cc3)C2=O)c1 (stereo not given) | inactive
41 | Cc1ccc(C(=O)N/C(=C/c2cccs2)C(=O)N2CCCCC2)cc1 | inactive
42 | Brc1ccccc1C1Nc2cccc3cccc(c23)N1 | 13.1 µM (active)
43 | N#Cc1ccc(C(c2nnnn2CCc2ccccc2)N2CCCCCC2)cc1 (stereo not given) | 1.65 µM (active)
44 | C/C(=C\c1ccco1)C1Nc2cccc3cccc(c23)N1 | inactive
45 | CCC(=O)N(CCc1ccccc1)Cc1cc2cc(C)ccc2[nH]c1=O | inactive
46 | O=c1c2c(-c3ccccc3)ccnc2[nH]n1-c1ccccc1 | inactive
47 | COc1cccc(CN(C)CC(=O)NCc2ccccc2Cl)c1OC | inactive
48 | C/C(=N/OC(=O)c1c(-c2c(F)cccc2Cl)noc1C)c1cnccn1 | inactive
49 | CC(=O)c1cccc(NC(=S)N2CCCC2)c1 | inactive
50 | O=C(COC(=O)c1ncc(Cl)c(Cl)c1Cl)NCc1ccccc1 | inactive
51 | CCOC(=O)N/N=C/c1cccnc1 | inactive
52 | CC(Sc1ncnc2c1cnn2-c1ccccc1)C(=O)Nc1ccc(N2CCOCC2)cc1 (stereo not given) | inactive
53 | O=C(NCc1ccccc1Cl)C1CCN(S(=O)(=O)c2cccc3nonc23)CC1 | inactive
54 | CCOc1ccc2nc(N(CCN(C)C)C(=O)c3ccc4ccccc4c3)sc2c1 | inactive

Row | SMILES | Potency
55 | COc1ccc(N(Cc2cc3cc(OC)ccc3[nH]c2=O)S(C)(=O)=O)cc1 | inactive
56 | [2H]C(CCOS(N)(=O)=O)c1ccccc1 (stereo not given) | inactive
57 | CC(=O)C1=C(C)NC(=O)NC1c1ccc2c(c1)OCO2 (stereo not given) | inactive
58 | CCCCCCCCCc1ccc(OCCOCCOCCOCCOCCOCCOCCOCCOCCO)cc1 | 8.49 µM (active)
59 | COc1ccccc1-c1sc2ccccc2c1-c1ccc(C(C)=O)cc1 | inactive
60 | CCOc1cc(C2/C(=C(/O)c3ccc(S(=O)(=O)N4CCCCC4)cc3)C(=O)C(=O)N2CCOC)ccc1O (stereo not given) | inactive
61 | CC(C)CC(O)C1CCN(C(=O)CCc2nnc(-c3ccc4c(c3)OCO4)o2)CC1 (stereo not given) | inactive
62 | CCNC(=O)c1cccc(NC(=O)C2CC(=O)N(CCc3ccccc3)C2)c1 (stereo not given) | inactive
63 | COc1ccc(C(=O)Nc2nncs2)c(OC)c1 | inactive
64 | CCOC(=O)c1cc2c(n(-c3ccc(C)cc3)c1=O)CCCC2=O | inactive
65 | Cc1ccc(C(=O)NCC(=O)OCc2nnc(-c3ccccc3)o2)cc1 | inactive
66 | CCC(C)c1ccc(NC(=S)N2CCCC2)cc1 (stereo not given) | inactive
67 | CC(C)COC(=O)n1c(=O)oc2ccc(S(=O)(=O)N3CCCCC3)cc21 | 10.4 µM (active)
68 | Cc1cc(=O)oc2c3c(cc(OCC(=O)NCCC(=O)N[C@@H](C)C(=O)O)c12)OC(C)(C)CC3 | inactive
69 | N#Cc1ccc(C(c2ccc(C#N)cc2)n2cncn2)cc1 | inactive
70 | O=C1C=C(c2cc(C(F)(F)F)cc(C(F)(F)F)c2)C[C@@H](c2ccc3c(c2)OCO3)C1 | 8.28 µM (active)
71 | CN(C)[C@@H]1C(=O)C(C(N)=O)=C(O)[C@@]2(O)C(=O)C3=C(O)c4c(O)ccc(Cl)c4[C@@H](O)[C@H]3C[C@@H]12 | 2.08 µM (active)
72 | CNC(=O)c1sc(NCc2ccccc2OC)nc1C | inactive
73 | Cc1cc(=O)oc2cc(NC(=O)C(C)Oc3ccccc3)ccc12 (stereo not given) | inactive
74 | CC(C)C(c1nnnn1CCc1ccccc1)N1CCN(C(=O)c2ccco2)CC1 (stereo not given) | inactive
75 | N#Cc1ccc(C(=O)OCC(=O)NC(=O)NC2CCCCC2)cc1 | inactive
76 | O=C(c1cc(-c2cccs2)on1)N1CCCCC1 | inactive
77 | CCN(CC)Cc1c(C(=O)OC)nnn1-c1nonc1N | inactive
78 | Cc1ccc(CNC(=O)Cn2cnc(S(=O)(=O)N3CCCCC3)c2)o1 | inactive
79 | Cc1cccc(N2CCN(C(=O)c3ccccc3NC(=O)C3CCCCC3C(=O)O)CC2)c1 (stereo not given) | inactive
80 | CCN(CC(=O)Nc1c(F)cccc1F)C(=O)C1CCC1 | inactive
81 | Clc1ccc(N/N=C/c2cccs2)nn1 | inactive

Row | SMILES | Potency
82 | Cc1cccc(NC(=O)C2CCCN(C(=O)NCc3ccccc3)C2)c1C (stereo not given) | inactive
83 | O=C(CN1CCCCC1)NC(=O)Nc1ccccc1F | inactive
84 | Cc1ccc(C(=O)N/C(=C\c2cn(C)c3ccccc23)C(=O)N2CCN(C)CC2)cc1 | inactive
85 | CC1(C)NC(=O)N(CC(=O)Nc2cc(C(F)(F)F)cc(C(F)(F)F)c2)C1=O | inactive
86 | COc1ccc2cc1Oc1ccc(cc1)C[C@H]1c3cc(c(OC)cc3CCN1C)Oc1c(O)c(OC)cc3c1[C@H](C2)N(C)CC3 | 2.94 µM (active)
87 | O=C(N/N=C/c1sc(N2CCCCC2)nc1-c1cccs1)c1cccnc1 | 3.29 µM (active)
88 | CCOc1ncccc1C(=O)OCC(=O)Nc1cccc(S(=O)(=O)N2CCCCCC2)c1 | inactive
89 | CCOC(=O)N1CCN(C(=O)c2cn(C)c3ccc(S(=O)(=O)N4CCCC4)cc3c2=O)CC1 | inactive
90 | Cc1cc(C(=O)N/N=C/c2ccccn2)c2ccccc2n1 | inactive
91 | O=C(CN1C(=O)NC2(CCOc3ccccc32)C1=O)NCc1ccc(F)cc1 (stereo not given) | inactive
92 | O=C(Nc1cccc(-c2nnc(-c3ccccc3)o2)c1)C1CCCO1 (stereo not given) | inactive
93 | O=C(c1cccs1)N(Cc1cc2ccccc2[nH]c1=O)CC1CCCO1 (stereo not given) | inactive
94 | Cc1n[nH]c(=O)c2c(NC(=O)CSc3cc(Cl)ccc3Cl)oc(C)c12 | inactive
95 | O=C(Nc1ccc(-c2cscn2)cc1)C1CCCN(Cc2ccc(CO)o2)C1 (stereo not given) | inactive
96 | COC(=O)c1ccc(/C=N/NC(=O)C(=O)N2CCCCCC2)cc1 | inactive
97 | CCCCOC(=O)Nc1nnc(CC(=O)NCc2ccccc2)s1 | inactive
98 | Cn1cncc1COC(=O)c1ccc(Cl)cc1 | inactive
99 | CCCc1nnc(NC(=O)CCC(=O)NC2CC2)s1 | inactive
100 | O=C1C(=O)N(CCCN2CCOCC2)C(c2ccc([N+](=O)[O-])cc2)/C1=C(\O)c1ccc2c(c1)OCCO2 (stereo not given) | inactive
101 | CN1C(=O)C(CC(=O)Nc2ccccc2)S/C1=N/c1nccs1 (stereo not given) | inactive
102 | COc1cc(C(=O)Nn2c(CC(C)C)nc3ccccc3c2=O)cc(OC)c1OC | inactive
103 | CN(CC#CCC(c1ccccc1)c1ccccc1)C(C)(C)C | 9.28 µM (active)
104 | COc1cccc(C(=O)Nc2ccc(N3CCN(C(=O)c4ccco4)CC3)cc2)c1 | inactive
105 | COc1ccc(N(Cc2cc3ccc(C)cc3[nH]c2=O)S(=O)(=O)c2ccccc2)cc1 | inactive
